Assay outcomes as filed in PubChem.
CHO-K1 Ca PAM: nonselective calcium activators in parental CHO-K1 cells, primary screen, counter-screen for M1 PAM project, cell-based, Fluo-8 calcium fluorescence, full deck, 1536-well; ATP EC20; 0% at ATP EC20, 100% at ATP max; activation, % at 3 µM; 360,000 tested, 0.02% active;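 active means activation above the run cutoff, the mean activation of all test compounds plus 3 SD, cut at about 40% in these data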;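 further: peak over basal fluorescence ratio in a 140 s read after ATP addition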
CHO-K1 Ca antag: counter-screen for M1 antagonists: effect in parental CHO-K1 cells. 360,000 tested, 0.6% active. ATP-induced calcium, Fluo-8 fluorescence. inhibition, % at 3 µM;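 active means inhibition above a per-plate cutoff, the plate's mean sample inhibition plus 3 SD, cut at about 24% in these data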;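 further: 0% = DMSO plus EC80 ATP and 100% = DMSO alone without ATP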
TMEM16A act: TMEM16A chloride channel activators or potentiators, primary screen, cell-based, HTS; HEK293 TMEM16A/YFP-H148Q/I152L, iodide quench fluorescence; stronger effect = lower value; B-score at 10 µM; 340,000 tested, 0.3% active; AID 623877, 2012;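 active means fluorescence-ratio B-score plate-corrected deviation score at least 3 library SD below zero, with starting fluorescence score within 5 deviations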;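 further: channel opened by trigger with iodide after compound preincubation; score built on the fluorescence ratio of max minus min over baseline; more negative score means more quench and so TMEM16A activation or potentiation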
Target sequence (Q8BHY3 whole entry, looked up): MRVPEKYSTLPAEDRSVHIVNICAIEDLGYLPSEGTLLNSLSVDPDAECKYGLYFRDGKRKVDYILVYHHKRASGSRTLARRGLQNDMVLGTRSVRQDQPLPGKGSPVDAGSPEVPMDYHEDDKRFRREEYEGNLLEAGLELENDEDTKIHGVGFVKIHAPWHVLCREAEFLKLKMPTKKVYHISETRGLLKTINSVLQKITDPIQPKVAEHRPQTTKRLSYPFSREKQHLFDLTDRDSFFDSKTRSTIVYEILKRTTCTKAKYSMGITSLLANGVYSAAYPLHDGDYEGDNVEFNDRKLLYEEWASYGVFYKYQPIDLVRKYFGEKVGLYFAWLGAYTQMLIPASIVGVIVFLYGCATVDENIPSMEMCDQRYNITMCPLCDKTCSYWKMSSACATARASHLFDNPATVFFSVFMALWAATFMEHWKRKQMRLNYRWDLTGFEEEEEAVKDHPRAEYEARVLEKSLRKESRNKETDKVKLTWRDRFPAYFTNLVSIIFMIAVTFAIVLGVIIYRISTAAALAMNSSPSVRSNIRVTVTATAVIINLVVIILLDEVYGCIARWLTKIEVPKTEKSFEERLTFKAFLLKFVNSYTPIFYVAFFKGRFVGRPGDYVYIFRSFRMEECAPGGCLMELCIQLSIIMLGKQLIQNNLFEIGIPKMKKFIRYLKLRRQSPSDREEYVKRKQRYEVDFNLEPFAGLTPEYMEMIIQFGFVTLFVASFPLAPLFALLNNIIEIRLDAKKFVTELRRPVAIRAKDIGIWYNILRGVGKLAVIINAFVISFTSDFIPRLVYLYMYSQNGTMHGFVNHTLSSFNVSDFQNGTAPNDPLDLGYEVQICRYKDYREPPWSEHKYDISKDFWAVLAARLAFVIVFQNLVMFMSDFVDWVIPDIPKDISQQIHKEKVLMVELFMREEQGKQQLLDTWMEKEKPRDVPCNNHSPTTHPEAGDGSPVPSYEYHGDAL
NTR1 agonist: agonists of human NTR1, primary screen, imaging, U2OS cells, beta-arrestin-GFP, high content; AID 493036, 2011; activation, % at 20 µM; Neurotensin receptor type 1 (Homo sapiens), P30989; NTR1-U2OS beta-arrestin-GFP spot imaging, agonist mode; 330,000 tested, 0.17% active;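 active means activation at or above 40% of the spot to cytoplasm intensity ratio, with at least 20 cells analyzed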;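 further: 0% = DMSO without peptide and 100% = 100 nM NTR1 peptide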
M1 ag parental: counter-screen for M1 agonists: effect in parental CHO-K1 cells. Fluo-8 calcium fluorescence; scaled to maximal ATP response, vehicle zero. activation, % at 3 µM. 360,000 tested, 0.48% active. AID 602248, 2012; in the data active means activation above about 15%;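 further: untransfected CHO-K1 host cells lacking M1 receptor as counterscreen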
ANO1 block: TMEM16A chloride channel inhibitors, primary screen, cell-based, HTS | Anoctamin-1 (Mus musculus), Q8BHY3 | HEK293 TMEM16A/YFP iodide influx fluorescence, ionomycin | normalized B-score (activity score, 25-100; higher = stronger inhibition) at 10 µM | 310,000 tested, 1.2% active;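 active means ratio plate-corrected score three or more library SD toward inhibition, starting fluorescence score within five deviations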;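 further: score derived from kinetic fluorescence span divided by baseline fluorescence per well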
The depositor's hits bear a star. The list is not random: actives were taken first. Their share in the collection is about 2.2%.

CCOc1ccccc1N1Cc2cc(C)c(C)cc2C1 was read as CHO-K1 Ca PAM -2, CHO-K1 Ca antag 0, TMEM16A act inactive, NTR1 agonist 9, M1 ag parental 0 and ANO1 block inactive.
`COc1cccc(N2CCN(C(=S)NCc3ccco3)CC2)c1` gave CHO-K1 Ca PAM -3, CHO-K1 Ca antag 26*, TMEM16A act inactive, NTR1 agonist -1, M1 ag parental 0 and ANO1 block inactive.
`CN(C)S(=O)(=O)c1cccc(NC(=S)Nc2ccc(Cl)cc2Cl)c1` gave CHO-K1 Ca PAM 6, CHO-K1 Ca antag 5, TMEM16A act inactive, NTR1 agonist -1, M1 ag parental 0 and ANO1 block inactive.
For C[C@]12c3[nH]c4ccc(Cl)cc4c3CCN1C(=O)[C@@H](CC(=O)NCCC1=CCCCC1)C[C@@H]2C(=O)N1CCOCC1 the results were CHO-K1 Ca PAM 3, CHO-K1 Ca antag -11, NTR1 agonist 0 and M1 ag parental -1.
Screening CC(=O)O[C@H]1[C@@H](O)[C@H](O)[C@H](Oc2c(O)c(C)c3c4c2[C@@H](C)CC[C@@H]4[C@@H](C)C[C@@H]3C=C(C)C)O[C@H]1C returned CHO-K1 Ca PAM 14, CHO-K1 Ca antag -5 and M1 ag parental 0.
`C=CCn1c(SCC(=O)NC(=O)Cc2ccccc2)nnc1-c1ccccc1F` gave CHO-K1 Ca PAM 16, CHO-K1 Ca antag -7, TMEM16A act inactive, NTR1 agonist 0 and M1 ag parental 1.
`Cc1ccccc1-c1cccc([C@@H]2C[C@H]3[C@H](CON3C)CN2S(=O)(=O)c2ccccc2C)c1` gave CHO-K1 Ca PAM 27, CHO-K1 Ca antag -13 and M1 ag parental 2.
Screening Cc1nonc1NC(=O)CSc1nc2ccc(Cl)cc2[nH]1 returned CHO-K1 Ca PAM -3, CHO-K1 Ca antag 34*, TMEM16A act inactive, NTR1 agonist 0, M1 ag parental 12 and ANO1 block inactive.
Screening CC(=O)Oc1cc2c3c(c1)/C(=C1/SC(=S)NC1=O)C(=O)N3C(C)(C)C=C2C returned CHO-K1 Ca PAM -11, CHO-K1 Ca antag -7, TMEM16A act inactive, NTR1 agonist 6, M1 ag parental 2 and ANO1 block 100*.
`O=C1OC(CC(=O)N(Cc2nnc(-c3ccc(Cl)cc3)o2)C2CC2)c2ccccc21` (stereo unspecified) gave CHO-K1 Ca PAM -2, CHO-K1 Ca antag -21, TMEM16A act inactive, NTR1 agonist -1 and M1 ag parental 0.
Screening Cc1ccc(C(=O)/C=C/c2cn(CC(O)CN3CCOCC3)c3ccccc23)cc1 (stereo unspecified) returned CHO-K1 Ca PAM 20, CHO-K1 Ca antag 1, TMEM16A act inactive, M1 ag parental 16* and ANO1 block inactive.
O=C(c1ccc(Br)cc1)c1cc2ccc(O)cc2oc1=O was read as CHO-K1 Ca PAM -6, CHO-K1 Ca antag -11, TMEM16A act inactive, NTR1 agonist 1, M1 ag parental 3 and ANO1 block 25*.
`CN(C)Cc1ccccc1CNC(=O)c1ccc(Cl)c(S(=O)(=O)NC2CC2)c1` gave CHO-K1 Ca PAM -4, CHO-K1 Ca antag 3 and M1 ag parental 0.
`Oc1c(C=Nc2ccccc2Cl)[nH]c2ccccc12` gave CHO-K1 Ca PAM 10, CHO-K1 Ca antag -7, TMEM16A act -8.7*, NTR1 agonist 3, M1 ag parental 2 and ANO1 block inactive.
Screening O=c1cc(OCc2ccccc2)cc[nH]1 returned CHO-K1 Ca PAM -2, CHO-K1 Ca antag -13, TMEM16A act inactive, NTR1 agonist 0 and M1 ag parental 0.
Screening CC1CCCC(C)N1CC(O)COc1ccc(Cl)cc1 (stereo unspecified) returned CHO-K1 Ca PAM 16, CHO-K1 Ca antag -7, TMEM16A act inactive, NTR1 agonist -1, M1 ag parental 1 and ANO1 block inactive.
`COc1ccc(C(=O)O)cc1S(=O)(=O)Nc1ccccc1C(=O)NCc1ccc2c(c1)OCO2` gave CHO-K1 Ca PAM 5, CHO-K1 Ca antag -8, TMEM16A act inactive, NTR1 agonist 0 and M1 ag parental 0.
For O=C(O)CCCCCN1C(=O)/C(=C/c2cn(-c3ccccc3)nc2-c2cccs2)SC1=S the results were CHO-K1 Ca PAM 10, CHO-K1 Ca antag -9, TMEM16A act inactive and M1 ag parental 2.
`COc1ccc(NC(=O)Nc2ccc3c(c2)N(C)C(=O)CS3)cc1Cl` gave CHO-K1 Ca PAM -2, CHO-K1 Ca antag 28*, TMEM16A act inactive, NTR1 agonist 5, M1 ag parental 7 and ANO1 block inactive.
Screening O=[N+]([O-])/C=C\c1ccc(N2CCCC2)c(F)c1 returned CHO-K1 Ca PAM -3, CHO-K1 Ca antag 18, TMEM16A act inactive and M1 ag parental 27*.
For Cc1ccsc1C(=O)NNC(=O)Nc1ccc(Cl)c(Cl)c1 the results were CHO-K1 Ca PAM -5, CHO-K1 Ca antag 29*, TMEM16A act inactive, NTR1 agonist -1, M1 ag parental 0 and ANO1 block inactive.
`Cc1ccc(NC(=O)COC(=O)C2(CC(=O)NC(C)C)CCCC2)cc1C` gave CHO-K1 Ca PAM 2, CHO-K1 Ca antag -10, TMEM16A act inactive, NTR1 agonist -2 and M1 ag parental 1.
`Cc1[nH]nc2c1-c1nc3ccccc3nc1C(C)(C)C2` gave CHO-K1 Ca PAM 14, CHO-K1 Ca antag -9, TMEM16A act inactive, NTR1 agonist 1, M1 ag parental 0 and ANO1 block 25*.
For COc1ccc(NC(=O)Cn2c3ccccc3c3nc4n(c(=O)c32)CCS4)cc1OC the results were CHO-K1 Ca PAM 6, CHO-K1 Ca antag -7, TMEM16A act -54*, NTR1 agonist 0, M1 ag parental 1 and ANO1 block inactive.
`O=C(Cc1ccc(F)cc1)c1ccc(O)cc1O` gave CHO-K1 Ca PAM 18, CHO-K1 Ca antag -1, TMEM16A act inactive, NTR1 agonist -1, M1 ag parental 3 and ANO1 block inactive.
Cc1ccc(C)c(N2CCN(C3CCCCC3NS(=O)(=O)c3ccccc3)CC2)c1 (stereo unspecified) was read as CHO-K1 Ca PAM -5, CHO-K1 Ca antag 10, TMEM16A act -6.2*, NTR1 agonist 2, M1 ag parental 0 and ANO1 block inactive.
Screening COCOc1ccc(/C=C/C(=O)c2c(OCOC)cc(OCOC)c(CC=C(C)C)c2O)cc1OCOC returned CHO-K1 Ca PAM -10, CHO-K1 Ca antag 29*, NTR1 agonist 3, M1 ag parental -1 and ANO1 block inactive.
